The campaign covered roughly 39,000 compounds. About 3,300 (8.5%) were called active. The list comes from a sample in which actives are over-represented; it also holds similar structures and randomly drawn compounds.
Tested on: HepG2
Assay: cytotoxicity call (relative viability < 0.9)
Conditions: 10 µM

SMILES	cytotoxicity call
C[C@@H]1CCCCO[C@@H](CN(C)CC2CCCCC2)[C@H](C)CN([C@@H](C)CO)C(=O)c2cc(NC(=O)Nc3ccc(F)cc3)ccc2O1	active
C[C@@H]1CN([C@H](C)CO)C(=O)c2cc(NC(=O)c3ccccc3)ccc2O[C@@H](C)CCCCO[C@H]1CN(C)Cc1ccccc1	active
C[C@@H]1O[C@H](O[C@H]2[C@H](OC(=O)[C@]34CCC(C)(C)C[C@@H]3C3=CC[C@@H]5[C@@]6(C)CC[C@H](O[C@@H]7O[C@@H](C)[C@H](O[C@@H]8OC[C@@H](O)[C@H](O)[C@H]8O)[C@@H](O)[C@H]7O)C(C)(C)[C@@H]6CC[C@@]5(C)[C@]3(C)C[C@@H]4O)OC[C@H](O)[C@H]2O)[C@H](O)[C@H](O)[C@H]1O[C@@H]1O[C@H](CO)[C@@H](O)[C@H](O)[C@H]1O	inactive
CSCC[C@H](NC(=O)[C@H](Cc1c[nH]c2ccccc12)NC(=O)CNC(=O)[C@@H](NC(=O)[C@H](Cc1ccc(OS(=O)(=O)O)cc1)NC(=O)[C@H](CC(=O)O)NC(=O)[C@H](CCC(N)=O)NC(=O)[C@@H]1CCC(=O)N1)[C@@H](C)O)C(=O)N[C@@H](CC(=O)O)C(=O)N[C@@H](Cc1ccccc1)C(N)=O	inactive
C[C@@H]1CN([C@@H](C)CO)C(=O)c2cccc(NC(=O)Nc3ccc(C(F)(F)F)cc3)c2O[C@H]1CN(C)S(=O)(=O)c1ccc(Cl)cc1	inactive
CS(=O)(=O)N1C[C@@H]2COC[C@@]2(CN2CCOCC2)C1	inactive
Cc1ncc(NC(=O)c2cccc(C(F)(F)F)c2)cc1-c1cnc(OC2CCOCC2)c(N2CCOCC2)c1	inactive
C[C@@H]1CN([C@H](C)CO)S(=O)(=O)c2ccc(/C=C/c3ccccc3)cc2O[C@H]1CN(C)C(=O)Nc1cc(F)ccc1F	inactive
CC(C)CC#Cc1ccc2c(c1)O[C@@H](CN(C)C(=O)c1cccnc1)[C@H](C)CN([C@H](C)CO)S2(=O)=O	inactive
COc1cccc(-c2cn(CC[C@H]3CC[C@@H](NC(=O)CN(C)C)[C@H](CO)O3)nn2)c1	inactive
C[C@@H]1CN([C@H](C)CO)C(=O)Cc2cc(NC(=O)Nc3ccc(C(F)(F)F)cc3)ccc2O[C@H]1CN(C)C(=O)Nc1ccccc1	inactive
C[C@@H]1CN([C@@H](C)CO)C(=O)c2cc(NS(=O)(=O)c3cn(C)cn3)ccc2O[C@@H](C)CCCCO[C@@H]1CN(C)S(=O)(=O)c1cn(C)cn1	inactive
COCC(=O)N(C)C[C@H]1Oc2cc(-c3ccc(C#N)cc3)ccc2S(=O)(=O)N([C@@H](C)CO)C[C@H]1C	inactive
C[C@@H]1CN([C@@H](C)CO)C(=O)c2cc(NC(=O)CCCN(C)C)ccc2O[C@H]1CN(C)Cc1ccccc1	inactive
CCCNC(=O)c1cc2c(c(-c3cccc(-c4ccc(F)cc4)c3)n1)[C@H](CCO)N([S@@](=O)C(C)(C)C)C2	inactive
C[C@@H]1CCCCO[C@@H](CN(C)C(=O)C2CCCCC2)[C@@H](C)CN([C@H](C)CO)C(=O)c2cc(NC(=O)Nc3ccc(F)cc3)ccc2O1	inactive
CN1CCN(C(=O)C[C@@H]2CC[C@H]3[C@H](COc4ccc(NC(=O)c5cscn5)cc4C(=O)N3C)O2)CC1	inactive
C=CCC[C@@H](Cc1ccc(F)cc1)C(=O)O[C@@H](CNC(=O)[C@H](CC=C)CC(=O)N(CCO)Cc1ccccc1)c1ccccc1	active
NC[C@@H](O)c1ccc2ccccc2c1	inactive
C=CCC[C@H](Cc1ccc(F)cc1)C(=O)OC[C@H](Cc1c[nH]c2ccccc12)NC(=O)[C@@H](CC=C)CC(=O)N[C@H](CO)Cc1ccccc1	active
C[C@@H]1CN([C@H](C)CO)C(=O)CCCn2nncc2CO[C@H]1CN(C)C(=O)c1cc(-c2ccccc2)on1	inactive
CO[C@H](CN(C)S(=O)(=O)c1ccc(C)cc1)[C@@H](C)CN([C@@H](C)CO)S(=O)(=O)c1cccc(Cl)c1	inactive
O=C(C[C@@H]1C[C@@H]2c3cc(NS(=O)(=O)c4ccc(F)cc4)ccc3O[C@@H]2[C@@H](CO)O1)NCc1ccc(Oc2ccccc2)cc1	inactive

SMILES	cytotoxicity call
C[C@H]1CN([C@@H](C)CO)S(=O)(=O)c2ccc(-c3cccc(F)c3)cc2O[C@H]1CN(C)S(C)(=O)=O	inactive
C[C@@H]1CCCCO[C@H](CN(C)C(=O)c2ccccc2)[C@@H](C)CN([C@H](C)CO)C(=O)c2cc(NS(=O)(=O)c3ccccc3)ccc2O1	inactive
CCOc1cc2ncc(C#N)c(Nc3ccc(OCc4ccccn4)c(Cl)c3)c2cc1NC(=O)/C=C/CN(C)C	active
C[C@@H]1CCCCO[C@@H](CN(C)S(=O)(=O)c2ccccc2)[C@@H](C)CN([C@H](C)CO)C(=O)c2cc(NC(=O)NC3CCCCC3)ccc2O1	inactive
CC=Cc1ccc2n(c1=O)C[C@H]1[C@H](CO)[C@@H](C(=O)NC3CCC3)N(S(C)(=O)=O)[C@@H]21	inactive
c1ccc2c(c1)Cc1cccnc1-2	inactive
O=C(C[C@H]1C[C@H]2c3cc(NC(=O)c4ccc5c(c4)OCO5)ccc3O[C@H]2[C@H](CO)O1)NCCN1CCCCC1	inactive
C[C@H]1CN([C@@H](C)CO)C(=O)c2cc(C#CCN(C)C)cnc2O[C@@H]1CN(C)Cc1ccc2c(c1)OCO2	inactive
C[C@@H]1CCCCO[C@H](CN(C)S(=O)(=O)c2ccccc2)[C@@H](C)CN([C@@H](C)CO)C(=O)c2cc(NC(=O)CCC(F)(F)F)ccc2O1	inactive
C[C@@H]1CN([C@H](C)CO)C(=O)c2cccc(NC(=O)Nc3ccccc3)c2O[C@H]1CN(C)Cc1ccc(C(F)(F)F)cc1	active
C[C@H]1CN([C@@H](C)CO)C(=O)c2cc(C#CCN(C)C)cnc2O[C@@H]1CN(C)C(=O)Nc1cc(F)ccc1F	inactive
C[C@@H]1CN([C@@H](C)CO)C(=O)c2cc(C#Cc3ccccc3)cnc2O[C@@H]1CN(C)C(=O)CCN1CCCCC1	inactive
C[C@@H]1CN([C@@H](C)CO)C(=O)Cc2cc(NC(=O)Nc3ccc(C(F)(F)F)cc3)ccc2O[C@H]1CN(C)C(=O)Nc1ccc(C(F)(F)F)cc1	active
NC1=CC(=O)c2ccccc2C1=O	inactive
C[C@H](CO)N1C[C@H](C)[C@H](CN(C)C(=O)Nc2ccccc2)Oc2ccc(NC(=O)CCN3CCOCC3)cc2CC1=O	inactive
CCOC(=O)C(=O)N(C)CC(OC)OC	inactive
COc1ccc(S(=O)(=O)Nc2ccc3c(c2)CC(=O)N([C@@H](C)CO)C[C@H](C)[C@H](CN(C)Cc2ccc(Oc4ccccc4)cc2)O3)cc1	inactive
C[C@@H]1CN([C@@H](C)CO)S(=O)(=O)c2ccc(-c3cccnc3)cc2O[C@@H]1CN(C)CC1CCOCC1	inactive
C[C@@H]1CN([C@H](C)CO)C(=O)c2cc(NC(=O)Nc3ccccc3)ccc2O[C@@H](C)CCCCO[C@H]1CN(C)Cc1ccc(Cl)c(Cl)c1	active
C[C@@H]1CN([C@@H](C)CO)C(=O)Cc2cc(NS(=O)(=O)c3ccc(F)cc3)ccc2O[C@@H]1CN(C)S(=O)(=O)c1cn(C)cn1	inactive
C[C@@H]1CN([C@@H](C)CO)C(=O)c2cc(NC(=O)CCCCCC(=O)Nc3ccccc3N)ccc2O[C@H]1CN(C)CC1CCCCC1	inactive
C[C@@H]1CN([C@@H](C)CO)C(=O)Cc2cc(NC(=O)Nc3ccc(F)cc3)ccc2O[C@@H]1CN(C)Cc1ccc(-c2ccccc2)cc1	active

— the antibiotic and cytotoxicity screens of Wong et al. (2023)
